Values joined by “and” are separate entries in the source; they are usually repeats but may differ in a detail not shown here. Equal values may be shown once. Records with an inconclusive call do not appear. Active and inactive are the calls of the source. The call rests on the fitted dose curve; in most records, active means well fitted inhibition curve with a large enough effect; inconclusive means small, poorly fitted or top-dose-only effect; inactive means flat fitted curve, though single readings scatter.
Test system: KB-3-1
Test: Cytotoxic Profiling of Annotated Libraries Using Quantitative High-Throughput Screening (AID 1296008); further: nearly all actives have a fitted effect of over 60% in size
Details: Five cell lines viability, CellTiter-Glo ATP luminescence, 48-72 h; max response: stronger effect = lower value
Procedure, shortened: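 Cells exposed to compounds for 48 or 72 hr at 37 degrees Celsius. Viability read as ATP-coupled luminescence with CellTiter-Glo after 10 min at room temperature.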
On the % scale 0 is the no-effect control and ±100 the full control effect.

Which max response does the source give for `CNCC(O)c1ccc(OC(=O)C(C)(C)C)c(OC(=O)C(C)(C)C)c1` (stereo not given) here?
Its max response is -7.58% (inactive).

With `NC[C@H]1O[C@H](O[C@H]2[C@H](O)[C@@H](O[C@H]3O[C@H](CO)[C@@H](O)[C@H](N)[C@H]3O)[C@H](N)C[C@@H]2N)[C@H](O)[C@@H](O)[C@@H]1O` as the molecule, how does the max response read?
Its max response is 14.5% (inactive).

For `CC(=O)N[C@@H]1C(O[C@H]2O[C@H](C(=O)O)C(O)[C@H](O)[C@H]2O)[C@H](O)[C@@H](CO)O[C@H]1O[C@@H]1C(C(=O)O)O[C@@H](O[C@H]2[C@H](O)[C@@H](CO)OC(O)[C@@H]2NC(C)=O)[C@H](O)[C@H]1O` (stereo not given in full), which max response is on record?
Its max response is -7.66% (inactive).

How did the max response turn out when `C#C[C@]1(O)CC[C@@H]2[C@H]3CCC4=CC(=O)CC[C@H]4[C@H]3C(=C)C[C@@]21CC` was run?
The max response was 1.8% (inactive).

Which max response does the source give for `CCc1ncnc2cc(OC)c(OC)cc12` here?
Its max response is -4.18% (inactive).

`COc1cc2c(cc1OC)[C@@H](c1ccccc1)CN(C)CC2` was tested. Which max response did it give?
The max response was -3.02% (inactive).

`C=C1c2c(Cl)ccc(O)c2C(O)=C2C(=O)[C@]3(O)C(O)=C(C(N)=O)C(=O)[C@@H](N(C)C)[C@@H]3[C@@H](O)[C@H]12` was tested. Which max response did it give?
The max response was 7.79% (inactive).

`CCCCCCCCCCCCCCCC(=O)OC[C@H](COP(=O)([O-])OCC[N+](C)(C)C)OC(=O)CCCCCCCCCCCCCCC` was tested. Which max response did it give?
The max response was -12.2% (inactive).

With `FC(F)(F)C(F)(F)C(F)(F)C(F)(F)C(F)(F)F` as the molecule, how does the max response read?
The max response was -12.9% (inactive).

How did the max response turn out when `CCCCO` was run?
The max response was -19.5% (inactive).

How did the max response turn out when `CC(C)=CCC/C(C)=C/C=C/C(C)=C/C=C/C(C)=C/C=C/C=C(C)/C=C/C=C(C)/C=C/C=C(\C)CCC=C(C)C` was run?
Its max response is -16.3% (inactive).

How did the max response turn out when `CCCCCCCCCCCCCCCCCC(=O)OCC(C)O` (stereo not given) was run?
The max response was -14.3% (inactive).

With `FCOC(C(F)(F)F)C(F)(F)F` as the molecule, how does the max response read?
Its max response is 6.78% (inactive).

How did the max response turn out when `Cc1cccc(C)c1NC(=O)NC1=CCCN1C` was run?
Its max response is -2.58% (inactive).

With `CO[C@@H]1[C@H](OC(=O)/C=C/C=C/C=C/C=C/C(=O)O)CC[C@]2(CO2)[C@H]1[C@@]1(C)O[C@@H]1CC=C(C)C` as the molecule, how does the max response read?
Its max response is 2% (inactive).

How did the max response turn out when `CC[C@@]1([C@@H]2O[C@@H]([C@H]3O[C@@](O)(CO)[C@H](C)C[C@@H]3C)C[C@@H]2C)CC[C@H]([C@]2(C)CC[C@]3(C[C@H](O)[C@@H](C)[C@@H]([C@@H](C)[C@@H](OC)[C@H](C)C(=O)O)O3)O2)O1` (stereo in doubt) was run?
Its max response is -18.2% (inactive).

With `Cc1cc(O)c2c(c1)O[C@@]1(C)CC[C@H]3C(C)(C)CCCC34CO[C@@H]2[C@H]41` (stereo not given in full) as the molecule, how does the max response read?
The max response was -3.47% (inactive).

With `C[N+]1(C)[C@@H]2CC(OC(=O)C(O)(c3cccs3)c3cccs3)C[C@H]1[C@@H]1O[C@@H]12` (stereo not given in full) as the molecule, how does the max response read?
Its max response is -8.8% (inactive).

Which max response does the source give for `FC(F)OC(Cl)C(F)(F)F` (stereo not given) here?
Its max response is 0.674% (inactive).

`C=CCCCCCCCCC(=O)OC` was tested. Which max response did it give?
The max response was 9.89% (inactive).

`OCCN1CCN(CC/C=C2/c3ccccc3Sc3ccc(Cl)cc32)CC1` was tested. Which max response did it give?
The max response was 6.68% (inactive).

For `O=C(OC[C@H]1O[C@](O)(COC(=O)c2cccnc2)[C@@H](OC(=O)c2cccnc2)[C@@H]1OC(=O)c1cccnc1)c1cccnc1`, which max response is on record?
Its max response is -13.5% (inactive).

Which max response does the source give for `COc1ccc(C(=O)CCC(=O)O)c2ccccc12` here?
The max response was -0.566% (inactive).

With `O=C(O)COc1ccccc1/C=N/NC(=O)c1ccncc1` as the molecule, how does the max response read?
The max response was 4.6% (inactive).

Which max response does the source give for `C=CC1=C(C(=O)O)N2C(=O)[C@@H](NC(=O)/C(=N/OCC(=O)O)c3csc(N)n3)[C@H]2SC1` (stereo in doubt) here?
The max response was -4.79% (inactive).

Which max response does the source give for `CC(C)NCC(O)COc1ccccc1-n1cccc1` (stereo not given) here?
The max response was 24.4% (inactive).

How did the max response turn out when `CN[C@H](CC(C)C)C(=O)N[C@H]1C(=O)N[C@@H](CC(N)=O)C(=O)N[C@H]2C(=O)N[C@H]3C(=O)N[C@H](C(=O)N[C@@H](C(=O)O)c4cc(O)cc(O)c4-c4cc3ccc4O)[C@H](O)c3ccc(c(Cl)c3)Oc3cc2cc(c3O[C@@H]2O[C@H](CO)[C@@H](O)[C@H](O)[C@H]2O[C@H]2C[C@](C)(N)C(O)[C@H](C)O2)Oc2ccc(cc2Cl)[C@H]1O` (stereo not given in full) was run?
Its max response is 9.66% (inactive) and -29.2% (inactive).

Which max response does the source give for `COc1cc(C)c(/C=C/C(C)=C/C=C/C(C)=C/C(=O)O)c(C)c1C` here?
Its max response is -4.57% (inactive).

`Cc1ncc(C[n+]2csc(CCOP(=O)(O)OP(=O)(O)O)c2C)c(N)n1` was tested. Which max response did it give?
The max response was -1.51% (inactive).

Which max response does the source give for `CCCCCCCCCCCCCCCCCC[N+](C)(C)CCC[Si](OC)(OC)OC` here?
The max response was 8.62% (inactive).

Which max response does the source give for `CC/C=C\C/C=C\C/C=C\C/C=C\C/C=C\C/C=C\CCC(=O)O` here?
The max response was 0.95% (inactive).

For `OCC(O)CO`, which max response is on record?
Its max response is 0.712% (inactive).

For `CC1CCCC(C)N1NC(=O)c1ccc(Cl)c(S(N)(=O)=O)c1` (stereo not given), which max response is on record?
The max response was 1.28% (inactive).

How did the max response turn out when `NC(=O)OC[C@@H]1[C@H](NC(=O)/C(=N\OCC(=O)O)c2csc(N)n2)C(=O)N1S(=O)(=O)O` was run?
The max response was -1.39% (inactive).

For `CCCCCCOC(=O)c1cccnc1`, which max response is on record?
The max response was 6.05% (inactive).

For `CCCCCCCCCCCCCCCCCCOCC(COP(=O)([O-])OCC[N+](C)(C)C)OC` (stereo not given), which max response is on record?
The max response was 0.811% (inactive).

How did the max response turn out when `CO[C@H]1C[C@H](O[C@@H]2/C(C)=C/C[C@@H]3C[C@@H](C[C@]4(CC[C@H](C)[C@@H](C5CCCCC5)O4)O3)OC(=O)[C@@H]3C=C(C)/C(=N/O)[C@H]4OC/C(=C\C=C\[C@@H]2C)[C@]43O)O[C@@H](C)[C@@H]1O` was run?
Its max response is -1.21% (inactive).

`C[Si](C)(C)O[Si](C)(C)C` was tested. Which max response did it give?
The max response was -5.55% (inactive).

With `CC[C@H](CC[C@@H](C)[C@H]1CC[C@H]2[C@@H]3CC=C4C[C@@H](O)CC[C@]4(C)[C@H]3CC[C@]12C)C(C)C` as the molecule, how does the max response read?
The max response was -4.33% (inactive).

`CC(C)CN(C[C@@H](O)[C@H](Cc1ccccc1)NC(=O)O[C@@H]1CCOC1)S(=O)(=O)c1ccc(N)cc1` was tested. Which max response did it give?
Its max response is 0.899% (inactive).

From PubChem BioAssay (NCATS)
